Data from the supplement of paper PMC10981050.
Where a name gives a salt, the structure may show the parent alone.

System: K562
Assay: cell viability relative to vehicle control; higher = less cytotoxic
Conditions: 10 µM; SRSF2 genotype: SRSF2 wt/wt
Procedure, shortened: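 Each screen used CRISPR-edited mutant and wild-type clones from four leukaemia lines. Compounds were acoustically dispensed at a single 10 µM dose, and CellTiter-Glo luminescence was read after 48 h with the supernatant first removed. Viability was analysed in Genedata Screener and given as percent of the on-plate vehicle control.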

SMILES | cell viability
O=C(Nc1ccc(Br)cc1)c1ccc(Br)c(S(=O)(=O)NCc2ccccc2)c1 | 86.8%
CC[C@H]1OC(=O)[C@H](C)[C@@H](O[C@H]2C[C@@](C)(OC)[C@@H](O)[C@H](C)O2)[C@H](C)[C@@H](O[C@@H]2O[C@H](C)C[C@H](N(C)C)[C@H]2O)[C@](C)(O)C[C@@H](C)/C(=N\OCOCCOC)[C@H](C)[C@@H](O)[C@]1(C)O [Roxithromycin (Roxl-150)] | 94.9%
C=C1CC[C@H](O)C/C1=C/C=C1\CCC[C@]2(C)[C@@H]([C@H](C)/C=C/[C@H](C)C(C)C)CC[C@@H]12 [Vitamin D2 (Ergocalciferol)] | 102%
O=C(c1ccc(C(=O)N2CCC(N3CCCC3)CC2)c(Nc2ccccc2)c1)N1CCC(N2CCCC2)CC1 | 84.1%
OCc1ccc(-c2ccc(-c3ccc(CO)s3)o2)s1 | 7.66%
CCNC(=O)c1noc(-c2cc(C(C)C)c(O)cc2O)c1-c1ccc(CN2CCOCC2)cc1 [Luminespib (AUY-922, NVP-AUY922)] | 25.6%
O=C(c1ccc(Cl)cc1)N(Cc1ccccc1)C1CCCCC1 | 92.3%
COc1ccc2c3c1O[C@H]1C[C@@H](O)C=C[C@@]31CCN(C)C2 [Galanthamine] | 99.9%
CN1CCN(c2ccc3nc(-c4c(N)c5c(F)cccc5[nH]c4=O)[nH]c3c2)CC1 [Dovitinib (TKI-258, CHIR-258)] | 57.1%
COc1cc2nc(N3CCN(C(=O)C4CCCO4)CC3)nc(N)c2cc1OC (stereo not given) [Terazosin HCl Dihydrate] | 97%
CC[C@H](Nc1ncnc2[nH]cnc12)c1oc2ccccc2c(=O)c1-c1cccc(F)c1 [Tenalisib (RP6530)] | 98.2%
O=C(c1ccccc1)C(O)O [Phenylglyoxal hydrate] | 104%
O=c1c(O)c(-c2ccc(O)c(O)c2)oc2cc(O)cc(O)c12 [Quercetin (Sophoretin)] | 91.5%
CO[C@H]1/C=C/O[C@@]2(C)Oc3c(C)c(O)c4c(O)c(c5c(nc6cc(C)ccn65)c4c3C2=O)NC(=O)/C(C)=C\C=C\[C@H](C)[C@H](O)[C@@H](C)[C@@H](O)[C@@H](C)[C@H](OC(C)=O)[C@@H]1C [Rifaximin (Xifaxan)] | 98.1%
CC[C@@]1(O)C(=O)OCc2c1cc1n(c2=O)Cc2cc3c(CN(C)C)c(O)ccc3nc2-1 [Topotecan] | 17.5%
C=C(C)[C@@H]1CC[C@]2(C(=O)O[C@@H]3O[C@H](CO[C@@H]4O[C@H](CO)[C@@H](O[C@@H]5O[C@@H](C)[C@H](O)[C@@H](O)[C@H]5O)[C@H](O)[C@H]4O)[C@@H](O)[C@H](O)[C@H]3O)CC[C@]3(C)[C@H](CC[C@@H]4[C@@]5(C)CC[C@H](O[C@@H]6OC[C@H](O)[C@H](O)[C@H]6O[C@@H]6O[C@@H](C)[C@H](O)[C@@H](O)[C@H]6O)[C@@](C)(CO)[C@@H]5CC[C@]43C)[C@@H]12 [Anemoside B4] | 92%
CN1CCN2c3ncccc3Cc3ccccc3C2C1 (stereo not given) [Mirtazapine (Remeron, Avanza)] | 88.7%
NCCCCCN [Cadaverine] | 99.5%

SMILES | cell viability
CCN1CCN(Cc2ccc(C(=O)Nc3ccc(C)c(Oc4ccc5c(c4)CC(=O)N5)c3)cc2C(F)(F)F)CC1 | 9.71%
O=C(O)c1cc(C(=O)O)c2c(n1)C(=O)C(=O)c1cc(C(=O)O)[nH]c1-2 [Pyrroloquinoline Quinone Disodium Salt] | 98.9%
CC(C)C(=O)Nc1ccc([N+](=O)[O-])c(C(F)(F)F)c1 [Flutamide (Eulexin)] | 101%
O=C(Cc1ccccc1)Nc1nnc(CCSCCc2nnc(NC(=O)Cc3ccccc3)s2)s1 | 88.7%
CCn1nc(C2CCN(C(=O)CCO)CC2)nc1-c1cnc(N)c(-c2nnc(C(C)(C)C)o2)n1 | 104%
OC[C@H]1O[C@@H](Oc2cc(O)cc(/C=C/c3ccc(O[C@@H]4O[C@H](CO)[C@@H](O)[C@H](O)[C@H]4O)cc3O)c2)[C@H](O)[C@@H](O)[C@@H]1O [Mulberroside A] | 98.2%
O=C(C[S+]([O-])Cc1ccco1)NC/C=C\COc1cc(CN2CCCCC2)ccn1 (stereo not given) [Lafutidine] | 102%
Cn1cc(CNCC2CCN(c3ncc(C(=O)NO)cn3)CC2)c2ccccc21 | 3%
NC(=O)c1ccc(I)c([N+](=O)[O-])c1 [Iniparib (BSI-201)] | 113%
COc1cc(C=O)ccc1OC(C)=O [Acetylvanillin] | 99.7%
C=CS(=O)(=O)NC1CCN(C(=O)CNc2cc(I)c(Cl)cc2OC)CC1 [K-Ras(G12C) inhibitor 9] | 82.8%
CN1CCN(C(=O)c2cc3cc(Cl)ccc3[nH]2)CC1 | 98.6%
OC[C@H]1O[C@H](OC[C@H]2O[C@H](O[C@]3(CO)O[C@H](CO)[C@@H](O)[C@@H]3O)[C@H](O)[C@@H](O)[C@@H]2O)[C@H](O)[C@@H](O)[C@H]1O [Raffinose] | 95.4%
Cc1cc(C)nc(O)n1.O=C(Nc1ccc([N+](=O)[O-])cc1)Nc1ccc([N+](=O)[O-])cc1 [Nicarbazin] | 110%
O=c1cc(-c2ccc(O)c(O)c2)oc2cc(O)c([C@@H]3O[C@H](CO)[C@@H](O)[C@H](O)[C@H]3O)c(O)c12 [Homoorientin] | 84.1%
Clc1ccc(C(Cn2ccnc2)OCc2ccc(Sc3ccccc3)cc2)c(Cl)c1 (stereo not given) [Fenticonazole nitrate] | 63.8%
O=c1cc(N2CCOCC2)oc2c(-c3ccc4c(c3)OCCO4)csc12 | 46.9%
